Source: PubChem (National Center for Advancing Translational Sciences (NCATS))
HT1080 IDH1KD tx: qHTS for induction of synthetic lethality in tumor cells producing 2HG: qHTS for the HT-1080-IDH1KD cell line; Potency, µM (doses to about 46.1 µM), inactives show top-dose activity, negative = toxicity, most hits filed as cytotoxic; HT-1080 IDH1 knockdown viability, ATP luminescence, 48 h; 2% of 360,000 active; AID 686971, 2013;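 also: 0% = DMSO wells and -100% = cell-free medium wells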
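IDH1KD HT-1080 cells, 750/well, RPMI + 5% FBS; compound pinned after 2 h settling; 48 h, 37 °C; CellTiter-Glo luminescence; % activity normalised to DMSO and no-cell wells; curves fitted, classed by r2 and efficacy.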
KB-3-1 tox: qHTS assay for MDR1-selective chemotherapeutics: Primary screen using the parental adenocarcinoma cell KB-3-1; KB-3-1 viability, CellTiter-Glo ATP luminescence, 72 h; Potency, µM (top dose mostly 46.1 µM), usual class: cytotoxic; 1.4% of 400,000 active; AID 1347075, 2019; also: nearly all actives have a fitted effect of over 60% in size
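Luminescent ATP read-out (CellTiter-Glo) measures survival of drug-naive KB-3-1 cells after 72 h compound exposure at 37 °C. Titration series was screened from lowest to highest concentration, with DMSO vehicle plates as background controls.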
TDP1 cell CPT: qHTS for Inhibitors of human tyrosyl-DNA phosphodiesterase 1 (TDP1): qHTS in cells in presence of CPT. 12% of 420,000 active. chicken DT40 Tdp1-/-;hTDP1 cells + 20 nM CPT, ATP luminescence, 48 h. Potency, µM (doses to about 46.2 µM), inactives show at the top dose activity change, negative = growth inhibition, most hits filed as inhibitors; also: nearly all actives have a fitted effect of over 55% in size
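Chicken DT40 Tdp1-/- cells stably complemented with human TDP1 were seeded at 400 cells/well in medium containing 20 nM camptothecin, exposed to pin-transferred compounds, and grown at 37 °C for at least 48 hr. Viability was read as ATP luminescence.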
HT1080NT lethal: qHTS for induction of synthetic lethality in tumor cells producing 2HG: qHTS for the HT-1080-NT fibrosarcoma cell line | HT-1080-NT fibrosarcoma viability, CellTiter-Glo ATP luminescence, 48 h | Potency, µM (doses to about 46.1 µM), for the others: at the top dose activity, negative = less viability, usual class: cytotoxic | 1.6% of 360,000 active | AID 686970, 2013;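 also: NT is the 2HG producing partner of a matched IDH1 knockdown line; 0% = DMSO-treated cells and -100% = media-only wells without cells; nearly all actives have a fitted effect of over 55% in size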
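HT-1080-NT; 750 cells/well; 5% FBS RPMI; 48 h compound, 37 degrees C; CellTiter-Glo luminescence; curve fitting and curve-class assignment.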
TDP1 cell noCPT: qHTS for Inhibitors of human tyrosyl-DNA phosphodiesterase 1 (TDP1): qHTS in cells in absence of CPT | DT40 Tdp1-/- hTDP1 cells, no CPT, ATP luminescence, 48 h | Potency, µM (titrated, usually from 46.2 µM), without a hit: at the highest dose activity change, negative = growth inhibition, most hits filed as inhibitors | 15% of 420,000 active | AID 686978, 2013; also: nearly all actives have a fitted effect of over 55% in size
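Chicken DT40 Tdp1-/- cells stably complemented with human TDP1 were seeded at 400 cells/well with DMSO in place of 20 nM camptothecin. After compound pinning, cells grew at least 48 hr at 37 °C; viability read by CellTiter-Glo luminescence.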
KB-V1 MDR tox: qHTS assay for MDR1-selective chemotherapeutics: Primary screen using the drug-selected MDR subline cells KB-V1; KB-V1 MDR cells viability, CellTiter-Glo, 72 h; Potency, µM (highest dose often 46.1 µM), usual class: cytotoxic; 3.4% of 400,000 active; also: nearly all actives have a fitted effect of over 60% in size
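Readout: CellTiter-Glo luminescence, 10 min after addition. Cells: KB-V1 MDR subline, 72 h at 37 degrees C with compound. Analysis: corrected, normalized data fitted to concentration-effect curves.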
An asterisk follows results filed as active. Rows were chosen to be rich in hits. Some 19% of all compounds tested hit in one or more screens of this group. Calls follow the shape of the dose curve; as a rule, active = well fitted curve in the direction sought with a large enough effect; inconclusive = small, poorly fitted or top-dose-only effect, or another doubt; inactive = no such curve, though single readings can be large; an effect the other way counts as inactive or inconclusive. Unless noted, % is scaled to controls: 0 for no effect and ±100 for the full control effect; potency is read from the fitted curve at half-maximal effect.

What do the screens show for `CNC(=O)CSc1nc2cc(S(=O)(=O)Nc3ccccc3OC)ccc2o1`?
HT1080 IDH1KD tx: -9%; KB-3-1 tox: inactive; TDP1 cell CPT: 1%; HT1080NT lethal: 2%; TDP1 cell noCPT: -14%; KB-V1 MDR tox: inactive

How did O=C(Cn1cnc(Cl)c1Cl)c1ccc(F)cc1 do in these assays?
HT1080 IDH1KD tx: -2%; KB-3-1 tox: inactive; TDP1 cell CPT: 15%; HT1080NT lethal: 6%; TDP1 cell noCPT: inconclusive; KB-V1 MDR tox: inactive

Results for CCc1ccc(NC(=S)N(CCOC)C2CCN(C(C)=O)CC2)cc1 ?
HT1080 IDH1KD tx: 1%; KB-3-1 tox: inactive; TDP1 cell CPT: -7%; HT1080NT lethal: 0%; TDP1 cell noCPT: -8%; KB-V1 MDR tox: inactive

Results for Fc1ccc(-c2cc(C(F)(F)F)nc(NCc3ccccc3)n2)cc1 ?
KB-3-1 tox: inactive; TDP1 cell CPT: inconclusive; TDP1 cell noCPT: inconclusive; KB-V1 MDR tox: inactive

How did COC(=O)c1ccccc1NC(=O)c1cn(-c2ccc(C)c(C)c2)c(=O)c2ccccc12 do in these assays?
HT1080 IDH1KD tx: 3%; KB-3-1 tox: inconclusive; TDP1 cell CPT: inconclusive; HT1080NT lethal: 4%; TDP1 cell noCPT: 23µM*; KB-V1 MDR tox: inconclusive

What do the screens show for `O=C1CC(Sc2ccc(Cl)cc2)C(=O)N1Cc1ccncc1` (centres undefined)?
HT1080 IDH1KD tx: -7%; KB-3-1 tox: inactive; TDP1 cell CPT: 23µM*; HT1080NT lethal: -9%; TDP1 cell noCPT: 18µM*; KB-V1 MDR tox: inactive

Results for O=C(CN1CCN(c2ccccc2)CC1)Nc1ccncc1 ?
HT1080 IDH1KD tx: -1%; KB-3-1 tox: inactive; TDP1 cell CPT: inconclusive; HT1080NT lethal: 9%; TDP1 cell noCPT: 18µM*; KB-V1 MDR tox: inactive

What do the screens show for `COc1cc(C(CC(=O)NCc2ccccc2Cl)N2Cc3ccccc3C2=O)cc(OC)c1OC` (centres undefined)?
KB-3-1 tox: inactive; TDP1 cell CPT: -8%; TDP1 cell noCPT: -22%; KB-V1 MDR tox: inconclusive

How did CN(C)C1=NC[C@H](Cc2ccccc2)N1CC1CCCCC1 do in these assays?
HT1080 IDH1KD tx: -4%; KB-3-1 tox: inactive; TDP1 cell CPT: 13µM*; HT1080NT lethal: 0%; TDP1 cell noCPT: 12µM*; KB-V1 MDR tox: inactive

How did O=C(OC1CCCCC1)c1ccc(NC(=O)C2CCCCC2)cc1 do in these assays?
HT1080 IDH1KD tx: inconclusive; KB-3-1 tox: inconclusive; TDP1 cell CPT: inconclusive; HT1080NT lethal: inconclusive; TDP1 cell noCPT: 21µM*; KB-V1 MDR tox: inconclusive

Results for CCCCCC(=O)Nc1cccc(C2=NOC3(C2)C[C@@H](C(N)=O)N(C(=O)c2cc([N+](=O)[O-])cc([N+](=O)[O-])c2C)C3)c1 (some centres undefined) ?
HT1080 IDH1KD tx: -16%; KB-3-1 tox: inactive; TDP1 cell CPT: inconclusive; HT1080NT lethal: -12%; TDP1 cell noCPT: inconclusive; KB-V1 MDR tox: inactive

What do the screens show for `O=C(Oc1ccc(-c2nnco2)cc1)C1CCN(C(=O)c2ccc(F)cc2)CC1`?
HT1080 IDH1KD tx: 10%; KB-3-1 tox: inactive; TDP1 cell CPT: -11%; HT1080NT lethal: 1%; TDP1 cell noCPT: -8%; KB-V1 MDR tox: inactive

What do the screens show for `COc1ccc(CCNC(=O)c2ccc3nc(-c4ccco4)c(-c4ccco4)nc3c2)cc1OC`?
HT1080 IDH1KD tx: inconclusive; KB-3-1 tox: inconclusive; TDP1 cell CPT: 21µM*; HT1080NT lethal: inconclusive; TDP1 cell noCPT: 21µM*; KB-V1 MDR tox: 7.3µM*

Results for O=C1NC(Cc2ccccc2)c2nc3ccccc3c(=O)n2-c2cc3ccccc3cc21 (centres undefined) ?
HT1080 IDH1KD tx: 9.2µM*; KB-3-1 tox: 13µM*; TDP1 cell CPT: 13µM*; HT1080NT lethal: inconclusive; TDP1 cell noCPT: 13µM*; KB-V1 MDR tox: inconclusive
